What all share (settings): mRNA level, 48 h; actives raise or lower the signal
Read-out in assay [1]: succinate dehydrogenase complex iron sulfur subunit B (SDHB), SDHB (gene 6390)
As to the kind of experiment: LTEA_HepaRG_SDHB: Life Technologies and Expression Analysis (LTEA) Assay for succinate dehydrogenase complex iron sulfur subunit B (SDHB) using HepaRG (AID 2283528). Summed up: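 HepaRG, 48 h exposure, 8-pt half-log series from 100 uM in 0.5% DMSO, duplicates. Readout: SDHB mRNA by Fluidigm qRT-PCR vs housekeeping genes; bidirectional fit relative to DMSO.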

Read-out in assay [2]: Signal transducer and activator of transcription 3 (Homo sapiens) (UniProt P40763)
Kind of assay: LTEA_HepaRG_STAT3: Life Technologies and Expression Analysis (LTEA) Assay for Signal transducer and activator of transcription (STAT3) using HepaRG (AID 2283529). The method in brief: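 In this transcriptional endpoint, HepaRG cultures receive test chemicals at up to 100 uM for 48 h, tested in duplicate. STAT3 mRNA is normalized to ACTB, GAPDH and POLR2A.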

Read-out in assay [3]: solute carrier (SLCO1B1), SLCO1B1 (gene 10599)
As to the kind of experiment: LTEA_HepaRG_SLCO1B1: Life Technologies and Expression Analysis (LTEA) Assay for solute carrier (SLCO1B1) using HepaRG (AID 2283530). Summed up: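 SLCO1B1 transcript read by qRT-PCR (Fluidigm arrays), normalized to three housekeeping genes, after 48 h chemical exposure of HepaRG cells; bidirectional concentration-response fitting versus 0.5% DMSO baseline. Eight-point half-log series, maximum 100 uM.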

Read-out in assay [4]: sulfotransferase 2A1 (SULT2A1), SULT2A1 (gene 6822)
Kind of assay: LTEA_HepaRG_SULT2A1: Life Technologies and Expression Analysis (LTEA) Assay for sulfotransferase 2A1 (SULT2A1) using HepaRG (AID 2283531). The method in brief: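 HepaRG, 48 h chemical exposure, 8-pt half-log curve from 100 uM in 0.5% DMSO, duplicates. Readout: TaqMan qRT-PCR of SULT2A1 mRNA, housekeeping-normalized. Bidirectional fit vs DMSO baseline.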

Read-out in assay [5]: Transforming Growth Factor (TGFA), TGFA (gene 7039)
Kind of assay: LTEA_HepaRG_TGFA: Life Technologies and Expression Analysis (LTEA) Assay for Transforming Growth Factor (TGFA) using HepaRG (AID 2283532). Summed up:
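Gene expression of TGFA was quantified by qRT-PCR after human HepaRG cells were treated for 48 h with test chemicals (eight concentrations, highest 100 uM, 0.5% DMSO). Activity in either direction was fitted relative to DMSO.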

Read-out in assay [6]: Transforming Growth Factor (TGFB1), TGFB1 (gene 7040)
As to the kind of experiment: LTEA_HepaRG_TGFB1: Life Technologies and Expression Analysis (LTEA) Assay for Transforming Growth Factor (TGFB1) Transporter using HepaRG (AID 2283533). The method in brief: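 qRT-PCR readout of TGFB1 transcript in HepaRG lysates, normalized to three housekeeping genes; gain or loss of signal fitted relative to 0.5% DMSO vehicle. Exposure: 48 h, 8-point curve from 100 uM, duplicate wells.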

Read-out in the next assay: TIMP1, TIMP1 (gene 7076)
As to the kind of experiment: LTEA_HepaRG_TIMP1: Life Technologies and Expression Analysis (LTEA) Assay for TIMP1 using HepaRG (AID 2283534).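 For outcome: TaqMan qRT-PCR signal normalized to ACTB GAPDH and POLR2A housekeeping genes.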 Summed up: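 HepaRG, 48 h exposure, 8-pt half-log series from 100 uM in 0.5% DMSO, duplicates; TIMP1 transcript by Fluidigm qRT-PCR, housekeeping-normalized; bidirectional curve fit vs DMSO baseline.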

Read-out in assay [7]: Tumor necrosis factor receptor 1 (TNFRSF1A), TNFRSF1A (gene 7132)
As to the kind of experiment: LTEA_HepaRG_TNFRSF1A: Life Technologies and Expression Analysis (LTEA) Assay for Tumor necrosis factor receptor 1 (TNFRSF1A) using HepaRG (AID 2283535). The method in brief:
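HepaRG, 48 h plating then 48 h chemical exposure, serum-free induction media; 8-pt CRC from 100 uM, half-log, 0.5% DMSO vehicle, duplicates. Readout: TaqMan qRT-PCR (Fluidigm), housekeeping-gene normalized; bidirectional fit vs DMSO.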

Read-out in assay [8]: Thyroid Hormone Responsive (THRSP), THRSP (gene 7069)
Kind of assay: LTEA_HepaRG_THRSP: Life Technologies and Expression Analysis (LTEA) Assay for Thyroid Hormone Responsive (THRSP) using HepaRG (AID 2283536). The method in brief:
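Cell model: human HepaRG, approx. 100,000 cells/well, 0.5% DMSO vehicle. Exposure lasts 48 h; phenobarbital 1 mM serves as induction positive control. Gene expression is measured by qRT-PCR against three endogenous control genes.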

Read-out in assay [9]: Cellular tumor antigen p53 (Homo sapiens) (UniProt P04637)
Kind of assay: LTEA_HepaRG_TP53: Life Technologies and Expression Analysis (LTEA) Assay for Tumor Protein P53 (TP53) using HepaRG (AID 2283537). Summed up: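 HepaRG, 48 h exposure, top 100 uM, half-log 8-point, 0.5% DMSO vehicle, duplicates. Read: TP53 mRNA by TaqMan qRT-PCR, normalised to ACTB/GAPDH/POLR2A; bidirectional fit vs DMSO.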

Molecules are shown by their SMILES. Active and inactive are the calls of the source. Rule for the calls: active = hit-call score of the fitted dose curve at least 0.9, where 1 is the maximum; inactive = score below 0.9.

Signal transducer and activator of transcription 3 (Homo sapiens), sequence (P40763 whole entry, looked up): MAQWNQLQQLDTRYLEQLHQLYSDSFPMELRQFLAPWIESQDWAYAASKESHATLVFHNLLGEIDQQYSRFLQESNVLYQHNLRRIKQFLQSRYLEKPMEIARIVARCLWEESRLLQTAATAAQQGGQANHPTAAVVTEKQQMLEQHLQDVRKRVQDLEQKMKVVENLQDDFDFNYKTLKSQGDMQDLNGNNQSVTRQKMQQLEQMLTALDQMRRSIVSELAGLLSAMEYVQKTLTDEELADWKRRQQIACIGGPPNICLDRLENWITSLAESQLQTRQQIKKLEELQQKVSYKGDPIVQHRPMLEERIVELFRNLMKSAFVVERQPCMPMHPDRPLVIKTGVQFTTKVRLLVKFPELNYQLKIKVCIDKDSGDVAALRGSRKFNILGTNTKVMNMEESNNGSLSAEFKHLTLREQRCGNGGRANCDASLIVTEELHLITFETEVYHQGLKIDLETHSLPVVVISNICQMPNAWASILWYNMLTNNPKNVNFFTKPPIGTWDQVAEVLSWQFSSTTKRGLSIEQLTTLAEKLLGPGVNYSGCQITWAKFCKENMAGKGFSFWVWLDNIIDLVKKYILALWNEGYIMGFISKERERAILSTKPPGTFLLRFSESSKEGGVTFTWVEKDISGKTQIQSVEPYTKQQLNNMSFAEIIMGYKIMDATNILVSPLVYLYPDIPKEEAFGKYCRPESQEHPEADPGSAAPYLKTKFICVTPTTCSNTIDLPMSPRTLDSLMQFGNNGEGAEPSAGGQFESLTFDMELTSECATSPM
Cellular tumor antigen p53 (Homo sapiens), sequence (P04637 whole entry, looked up): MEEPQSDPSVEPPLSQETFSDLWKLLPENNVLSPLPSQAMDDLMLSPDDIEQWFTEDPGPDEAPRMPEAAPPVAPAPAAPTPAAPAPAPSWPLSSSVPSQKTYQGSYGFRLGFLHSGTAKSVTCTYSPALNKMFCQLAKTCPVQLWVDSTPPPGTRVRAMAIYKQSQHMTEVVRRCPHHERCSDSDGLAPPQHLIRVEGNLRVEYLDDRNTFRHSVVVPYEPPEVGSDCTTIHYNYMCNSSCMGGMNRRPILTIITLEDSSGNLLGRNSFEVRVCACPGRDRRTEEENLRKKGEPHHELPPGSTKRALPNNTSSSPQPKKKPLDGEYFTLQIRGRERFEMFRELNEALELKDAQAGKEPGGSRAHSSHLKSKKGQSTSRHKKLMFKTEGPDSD

On to `CCOP(=S)(Oc1cnc(C(C)(C)C)nc1)OC(C)C` (stereo not drawn), for which the compound was called inactive in assay [1], in assay [2], in assay [3], in assay [4], in assay [5] and in [6]. The outcome with TIMP1, TIMP1 (gene 7076) is “inactive”; in assay [7] it was “inactive”; in assay [9] it was “inactive”. In addition, the AC50 (commonly the concentration giving half of the maximal activity seen) in assay [8] was 68.5 µM (active).

On to `COP(=O)(NC(C)=O)SC` (stereo not drawn), for which the outcome in [1], in assay [2], in [3], in assay [4], in [5] and in assay [6] was inactive. The outcome is “inactive” with TIMP1, TIMP1 (gene 7076); “inactive” in assay [8]; “inactive” in assay [9].

Consider `COP(=O)(OC)C(O)C(Cl)(Cl)Cl` (stereo not drawn), for which the call in assay [1], in assay [2], in assay [3], in assay [4], in assay [5] and in assay [6] was inactive. The outcome in [8] and in assay [9] was inactive. In addition, the AC50 with TIMP1, TIMP1 (gene 7076) was 0.0702 µM (active); in assay [7], 0.109 µM (active).

On to `CCOP(=S)(OCC)Oc1ccc([N+](=O)[O-])cc1`, for which the result in assay [1], in assay [2], in assay [3], in assay [4], in [5] and in assay [6] was inactive. Besides, the outcome in the assay with TIMP1, TIMP1 (gene 7076) is “inactive”; in [7], “inactive”; in [8], “inactive”; in assay [9] it was “inactive”.

On to `COc1ccc(C(=CC(=O)N2CCOCC2)c2ccc(Cl)cc2)cc1OC`, for which the compound was called inactive in assay [1], in assay [2], in [3], in [4], in [5] and in assay [6]. Moreover, the outcome in the assay with TIMP1, TIMP1 (gene 7076) is “inactive”; in assay [7] it was “inactive”; in assay [9], “inactive”. The AC50 in [8] was 63.8 µM (active).

For `CC(=NC#N)N(C)Cc1ccc(Cl)nc1`, the result in [1], in assay [2], in assay [3], in [4], in assay [5] and in [6] was inactive. The outcome with TIMP1, TIMP1 (gene 7076) was “inactive”; in assay [7] it was “inactive”; in assay [8], “inactive”; in assay [9], “inactive”.

In the case of `CC(COc1ccc(Oc2ccccc2)cc1)Oc1ccccn1` (stereo not drawn), the result in assay [1], in assay [2], in [3], in assay [4], in assay [5] and in assay [6] was inactive. Besides, the outcome in the assay with TIMP1, TIMP1 (gene 7076) is “inactive”; in assay [7] it was “inactive”; in [9] it was “inactive”. The AC50 in assay [8] was 16.3 µM (active).

For the compound `CCC(=O)Nc1ccc(Cl)c(Cl)c1`, the outcome in assay [1], in [2], in assay [3], in assay [4], in assay [5] and in [6] was inactive. For the same compound, the outcome is “inactive” with TIMP1, TIMP1 (gene 7076); “inactive” in assay [7]; “inactive” in [8]; “inactive” in [9].

With `CN(C)C(=O)Nc1cccc(C(F)(F)F)c1`, the compound was called inactive in [1], in assay [2], in assay [4], in [5], in assay [6] and in [8]. Also, the call in assay [9] was inactive. The AC50 in [3] is 50 µM (active); with TIMP1, TIMP1 (gene 7076), 78.8 µM (active); in [7], 81 µM (active).

In the case of `CNc1cnn(-c2cccc(C(F)(F)F)c2)c(=O)c1Cl`, the compound was classed as inactive in assay [1], in [2], in assay [3], in assay [4], in assay [5] and in assay [6]. Moreover, the outcome with TIMP1, TIMP1 (gene 7076) was “inactive”; in [7], “inactive”; in [8], “inactive”; in [9], “inactive”.

Regarding `Nc1nc(N)nc(NC2CC2)n1`, the outcome in assay [1], in assay [2], in assay [3], in [4], in assay [5] and in assay [6] was inactive. Besides, the outcome was “inactive” with TIMP1, TIMP1 (gene 7076); “inactive” in assay [7]; “inactive” in [8]; “inactive” in assay [9].

With `CSc1nc(NC(C)C)nc(NC(C)C)n1`, the outcome was “inactive” in assay [1]; “inactive” in assay [2]; “inactive” in [5]; “inactive” in [6]; “inactive” with TIMP1, TIMP1 (gene 7076); “inactive” in assay [7]. In assay [9], the outcome was inactive. Also, the AC50 in assay [3] was 50 µM (active); in assay [4], 84.9 µM (active); in assay [8], 76.7 µM (active).

Regarding `CC1(C(=O)Nc2ccc(O)c(Cl)c2Cl)CCCCC1`, the result in assay [1], in [2], in assay [3], in [4], in assay [5] and in [6] was inactive. The outcome in the assay with TIMP1, TIMP1 (gene 7076) was “inactive”; in [8] it was “inactive”; in [9], “inactive”.

In the case of `CCNc1nc(Cl)nc(NC(C)(C)C#N)n1`, the result in assay [1], in assay [2], in [3], in assay [4], in assay [5] and in [6] was inactive. Also, the outcome was “inactive” with TIMP1, TIMP1 (gene 7076); “inactive” in assay [7]; “inactive” in assay [8]; “inactive” in assay [9].

As to `COc1cc(OC)nc(Sc2cccc(Cl)c2C(=O)O)n1`, the compound was called inactive in assay [1], in assay [2], in assay [3], in assay [4], in assay [5] and in assay [6]. In addition, the outcome in the assay with TIMP1, TIMP1 (gene 7076) is “inactive”; in assay [7], “inactive”; in assay [8] it was “inactive”; in assay [9], “inactive”.

Turning to `CCCCN(CC)c1c([N+](=O)[O-])cc(C(F)(F)F)cc1[N+](=O)[O-]`, the compound was classed as inactive in assay [1], in [2], in assay [3], in [4], in assay [5] and in assay [6]. The outcome is “inactive” in the assay with TIMP1, TIMP1 (gene 7076); “inactive” in assay [7]; “inactive” in [8]; “inactive” in assay [9].

The values are drawn from PubChem BioAssay (EPA / NIEHS).
